Out of some 52,000 compounds screened, about 1,700 (3.3%) were called active. The sample holds actives, similar compounds and a random draw of the others, so the mix is not that of the screen. Values without a mark were called inactive. Cut-off read from the data, not from the text of the source: active = survival mostly below about 52% (no sharp cut-off); inactive = mostly above about 56%.
Each compound was assayed on Wild type (assay: S. aureus survival, RN4220 and DeltatarO strains – OD600, teichoic acid synthesis inhibitors, primary screen (AID 463173)). Settings: S. aureus RN4220 wild type/DeltatarO growth, OD600, 18 h, stronger effect = lower value, screened at 18.75 µg/mL (by protocol).
O=S(=O)(Nc1ccc(-c2ccc(N3CCCCC3)nn2)cc1)c1ccc(OC(F)(F)F)cc1 was tested, and the survival was 72%.
Work on CC(Sc1nnc(-c2ccccc2)n1N)C(=O)O (centres undefined) yielded a survival of 109%.
For CCOC(=O)c1nc(N2CCN(c3ccc(F)cc3)CC2)c2c(C)noc2n1, the survival was 14% (active).
With CCn1c(=O)cc(OCC(=O)N(C)c2ccc(OC)cc2)c2ccccc21 the survival was 78%.
With CCC(=O)Nc1sc2c(c1C(=O)Nc1ccc(OC)cc1)CCC(C(C)(C)C)C2 (centres undefined) the survival was 2% (active).
Work on COc1ccc(-n2c(SCC(=O)NCc3ccco3)nc3c([nH]c4ccccc43)c2=O)cc1 yielded a survival of 75%.
In the case of Cc1ccc(C)c(N2CCN(S(=O)(=O)c3ccc4[nH]c5c(c4c3)CCCC5)CC2)c1, the survival is reported as -4% (active).
O=S(=O)(c1ccc2nc(Nc3cccc(F)c3)ccc2c1)N1CCCC1 gave a survival of 75%.
With CC(=O)N1CCCc2cc(S(=O)(=O)N(C)CC(=O)Nc3cccc(Cl)c3C)ccc21 the survival was 68%.
In the case of COc1ccc(-n2ccnc(NCc3cccs3)c2=O)cc1OC, the survival is reported as 80%.
CCCCC(=O)Nc1nnc(SCc2cc(=O)n3cc(C)ccc3n2)s1 gave a survival of 63%.
Work on CCc1ccc(-c2[nH]c3c(c2-c2c(-n4cccc4)n(C)c(=O)n(C)c2=O)c(=O)n(C)c(=O)n3C)cc1 yielded a survival of 105%.
With COC(=O)c1sccc1S(=O)(=O)N(CC(=O)Nc1cc(F)ccc1F)c1ccc(C)c(C)c1 the survival was 133%.
Work on Cc1cc(=O)n(Cc2ccc(Cl)cc2)c2c1c(C)nn2-c1ccccc1 yielded a survival of 131%.
In the case of COc1ccccc1C(=O)Nc1cccc(C(=O)OCc2cc(=O)n3ccsc3n2)c1, the survival is reported as -6% (active).
With COc1ccc(C)cc1NC(=O)CSc1nc2ccccc2nc1N1CCOCC1 the survival was 72%.
For COCCCNC(=O)CSc1nc2c(sc3ccccc32)c(=O)n1CCc1ccccc1, the survival was 64%.
CC(C)CCSc1nnc2n(-c3ccccc3)c(=O)c3c4c(sc3n12)CC(C)CC4 (centres undefined) gave a survival of 76%.
For Cc1ccc(NC(=O)CSc2nc3ccccc3n2CC(=O)N(C)C2CCCCC2)cc1C, the survival was 78%.
In the case of COc1ccc(Nc2oc(/C=C/c3cc(OC)c(OC)c(OC)c3)nc2C#N)cc1, the survival is reported as 78%.
For CCOc1ccc(N2C(=O)c3n[nH]c(-c4cccs4)c3C2c2cccc(F)c2)cc1 (centres undefined), the survival was 60%.
CCCCn1c(NCc2cc(Br)ccc2O)nc2ccccc21 gave a survival of 69%.
Cc1cccc(NC(=O)COC(=O)CCCC2=NS(=O)(=O)c3ccccc3N2)c1 was tested, and the survival was -4% (active).
Work on CCOC(=O)c1cc2c(=O)n3ccccc3nc2n(Cc2ccco2)c1=NC(=O)c1ccccc1OC yielded a survival of 64%.
CCOC(=O)Cn1c(=O)n(CC2CCCO2)c2nc(-c3cccc(C)c3)nc(C(N)=O)c21 (centres undefined) gave a survival of 55%.
COc1cc2[nH]c(=O)n(CCCC(=O)N(C)Cc3ccccc3)c(=O)c2cc1OC was tested, and the survival was 68%.
For CCn1c2c(c(=O)n3ncc(C(=O)Nc4ccc(OC(F)(F)F)cc4)c13)CN(Cc1ccc(OC)cc1)CC2, the survival was 83%.
In the case of CCOc1ccc(-n2c(-c3ccc(Br)cc3)cc3c2CC(C)(C)CC3=O)cc1, the survival is reported as 8% (active).
For CNC(=O)c1ccc2c(c1)N=C(C)c1cc(C)ccc1S2, the survival was 80%.
Work on O=C(Cc1cccc([N+](=O)[O-])c1)NCc1nc2cccnc2n1Cc1ccc(F)cc1 yielded a survival of 133%.
Compound CCOc1cc(CNC(=O)CSc2n[nH]c(-c3ccccc3)n2)cc(OCC)c1OCC has a survival of 131%.
Compound CC(C)CC(=O)Nc1ccc(C(=O)OCc2cc(=O)n3nc(C4CCCCC4)sc3n2)cc1 has a survival of 47%.
Compound CCc1ccc2ncc3c(-c4ccc(C)cc4)nn(CC(=O)Nc4ccc(C)cc4)c3c2c1 has a survival of 47%.
Compound O=C(CSCc1cnn(-c2ccccc2)c1-n1cccc1)NCc1cccc(Cl)c1 has a survival of 91%.
For COc1cc(NC(=O)c2noc3c2CC(C(C)(C)C)CC3)cc(OC)c1OC (centres undefined), the survival was 68%.
With COc1ccccc1N1CCN(C(c2ccccc2)c2nnc(-c3ccccc3Cl)o2)CC1 (centres undefined) the survival was 0% (active).
In the case of CCc1nn2c(-c3ccccc3OC)ccnc2c1-c1ccccc1, the survival is reported as -12% (active).
Compound CC(C)(C)OC(=O)N1CCC(c2c(C(=O)N3CCN(C(=O)c4ccco4)CC3)cnn2-c2cccc(Cl)c2)CC1 has a survival of 95%.
COc1ccc(-c2cc(C(F)(F)F)nc(S(C)(=O)=O)n2)cc1 was tested, and the survival was 98%.
Work on Cc1ccc(C)c(N2CCN(C(=O)Cn3ncc4c(=O)oc5ccccc5c43)CC2)c1 yielded a survival of 71%.
For COc1c(C)cccc1C(=O)Nc1ccc(Cl)c(-c2nc3cc(C)ccc3o2)c1, the survival was -6% (active).
CC1CCN(C(=O)Cn2cc(SCC(=O)Nc3ccccc3C(F)(F)F)c3ccccc32)CC1 was tested, and the survival was 105%.
With CC1CCc2nc3ncn(Cc4ccccc4F)c(=O)c3cc2C1 (centres undefined) the survival was 53%.
With O=C(/C=C/c1cn(CC(O)CN2CCCCCC2)c2ccccc12)c1ccc(Br)cc1 (centres undefined) the survival was 14% (active).
For CCOc1ccc(NC(=O)C2CCCN(c3ccc(Sc4ccc(C)cc4)nn3)C2)cc1 (centres undefined), the survival was 16% (active).
For O=C(NCc1ccc(F)cc1)C(=O)NCC(c1ccc2c(c1)OCO2)N1CCOCC1 (centres undefined), the survival was 88%.
CCCCNC(=O)c1nn(-c2ccc(C)cc2)c(=O)n(C)c1=O was tested, and the survival was 68%.
Cc1ccc(C(C)C)c(OCC(=O)Nc2cccc(NC(=O)c3ccco3)c2)c1 was tested, and the survival was 12% (active).
Work on CCc1ccc(NC(=O)c2cnc3sc(N4CCCC4)nn3c2=O)cc1 yielded a survival of 85%.
Work on CCc1ccc(-n2nc(C)c3c(C(=O)Nc4cc(OC)cc(OC)c4)cc(C)nc32)cc1 yielded a survival of 66%.
In the case of CCc1ccc(NC(=O)CCn2cnc3ccccc3c2=O)cc1, the survival is reported as 72%.
Cc1nn(C)c2c1c(C(F)(F)F)cc(=O)n2CC(=O)N1CCCCC1 showed a survival of 67%.
Cc1cccc(-c2nc(CSCC(=O)N3CCN(c4cccc(C)c4C)CC3)c(C)o2)c1 was tested, and the survival was 0% (active).
For CCOc1ccc(-c2ncccc2O)cc1, the survival was 106%.
Compound CC(=O)Nc1cccc(NC(=O)C(=O)NCCc2csc3nc(-c4ccccc4F)nn23)c1 has a survival of 57%.
In the case of CCc1ccc(NCc2cc3cc(OC)c(OC)cc3n(CC(=O)Nc3cc(C)ccc3C)c2=O)cc1, the survival is reported as 63%.
In the case of CCc1ccc(C2C(C(=O)Nc3ccccc3C)=C(C)Nc3nc(SCc4cccc(OC)c4)nn32)cc1 (centres undefined), the survival is reported as 146%.
COc1cccc(NC(=O)C2CCN(S(=O)(=O)c3ccc4[nH]c5c(c4c3)CCCCC5)CC2)c1 gave a survival of 84%.
With COc1cccc(NC(=O)Cn2c(=O)n(CCCCC(=O)NCc3ccc4c(c3)OCO4)c(=O)c3ccccc32)c1 the survival was 92%.
Compound O=C(NCc1ccc(F)cc1)c1cc2c(s1)-c1ccccc1SC2 has a survival of 50%.
CCOc1cc(C2c3c(-c4ccccc4O)n[nH]c3C(=O)N2Cc2cccnc2)ccc1O (centres undefined) was tested, and the survival was 89%.
O=C(Cn1nc(Cc2cccnc2)c2ccccc2c1=O)N1CCN(c2ccc(F)cc2)CC1 showed a survival of 89%.
For Cc1ccc(Nc2sc(C(=O)c3ccccc3)c(N)c2C(=O)NC(C)C)cc1, the survival was 78%.
Work on Cc1cccc(CNC(=O)Cn2ccc3cc(S(=O)(=O)N4CCC(C)CC4)ccc32)c1 yielded a survival of 67%.
In the case of Cc1nc(-c2ccccc2)sc1-c1ccc(SCC(=O)Nc2ccccc2)nn1, the survival is reported as 41%.
In the case of CCN(C(=O)C(NS(=O)(=O)c1cccc2nsnc12)c1ccccc1)c1ccccc1 (centres undefined), the survival is reported as 117%.
With Cc1ccc(-c2nc3c(C)cccn3c2Nc2ccccc2C)s1 the survival was -2% (active).
In the case of O=C(NCCc1ccccc1)C(=O)NCC(c1ccco1)S(=O)(=O)c1cccs1 (centres undefined), the survival is reported as 75%.
In the case of COc1ccccc1Nc1ncnc2c1nc1n2CCCCC1, the survival is reported as 133%.
With COCCCN1C(=O)c2[nH]nc(-c3ccccc3O)c2C1c1ccc(OC)cc1 (centres undefined) the survival was 85%.
With Cc1ccc2c(c1)-c1ncc(C(=O)c3ccccc3O)cc1CO2 the survival was -7% (active).
In the case of COc1cc(Cl)c(C)cc1NC(=O)c1nn(-c2ccc(C)cc2)c(=O)n(C)c1=O, the survival is reported as 66%.
For COc1ccc(-c2nc(C)c(CCNC(=O)c3cccs3)s2)cc1OC, the survival was 69%.
Cc1ccc(C)c(Nc2cc(C(=O)NCCCN(C)C3CCCCC3)c3ccccc3n2)c1 showed a survival of 99%.
With CCCCOC(=O)c1c(C)oc2ccc(NS(=O)(=O)c3ccc(F)cc3C)cc12 the survival was 1% (active).
For CCc1ccc(NS(=O)(=O)c2ccc(C(=O)N(C)C)s2)cc1, the survival was 64%.
Compound Cc1ccc(CNC(=O)CN2C(=O)CCc3cc(S(=O)(=O)N4CCCCC4)ccc32)cc1 has a survival of 91%.
With Cn1cc(S(=O)(=O)c2cccc(Cl)c2)c(=O)c2cc(F)c(N3CCN(c4ccccc4)CC3)cc21 the survival was 1% (active).
Compound COc1ccc(CCNC(=O)c2cc(=O)[nH]c3ccc(S(=O)(=O)N4CCCCC4C)cc23)cc1OC (centres undefined) has a survival of 127%.
For Cc1ccccc1Cn1c(C)c(CNCCCc2ccccc2)c(C(=O)O)c1C, the survival was 98%.
For O=C(Cn1c(=O)sc2ccccc21)Nc1ccc(O)cc1, the survival was 103%.
Compound COCCCNC(=O)CCCCn1c(=O)c2ccccc2n(CC(=O)Nc2ccc(C)cc2C)c1=O has a survival of 82%.
For CCOc1ccccc1CNC(=O)c1ccc(N2Cc3ccccc3Oc3ncccc32)s1, the survival was 84%.
With CCc1ccc(N2CC(c3nnc(NC(=O)c4ccco4)s3)CC2=O)cc1 (centres undefined) the survival was 78%.
CCOC(=O)c1sc2ncn(CC(=O)Nc3ccc(N(C)C)cc3)c(=O)c2c1C gave a survival of 89%.
Compound CCOc1ccc(NC(=O)CSc2nc(-c3cccc(Cl)c3)nc3c2Cc2c(CO)cnc(C)c2O3)cc1 has a survival of 84%.
Work on CSc1cccc(NS(=O)(=O)c2cn(C)c(C)n2)c1 yielded a survival of 59%.
For COc1ccc(CCNC(=O)CCc2c(C)nc3c(-c4ccc(F)cc4)c(C)nn3c2C)cc1OC, the survival was 137%.
CCCOc1ccc(C2C(=O)N(C3CCCCC3)CC(=O)N2C2CCCCC2)cc1OC (centres undefined) gave a survival of 77%.
With COc1ccccc1NC(=O)CSc1ncc2c(n1)-c1cc(Cl)ccc1N(Cc1ccccc1)S2(=O)=O the survival was 77%.
COc1cc(NC(=O)CSc2ncc(S(=O)(=O)c3ccc(Br)cc3)c(=O)[nH]2)cc(OC)c1 was tested, and the survival was 84%.
O=S(=O)(c1ccccc1)n1nc(-c2ccccc2)nc1NCc1ccc(Cl)cc1 was tested, and the survival was 73%.
CC(C)S(=O)(=O)c1oc(-c2ccc(F)cc2)nc1S(=O)(=O)c1ccccc1 showed a survival of 23%.
In the case of Cc1ccc(CNc2ncnc3c2cnn3-c2ccc(C)cc2C)cc1, the survival is reported as 73%.
In the case of COc1ccc(-c2ccc(-c3noc(-c4cc(OC)cc(OC)c4)n3)c(OC)n2)cc1, the survival is reported as 49%.
COc1cccc(-c2nc(CS(=O)(=O)CC(=O)NCCc3ccc(OC)cc3OC)c(C)o2)c1 was tested, and the survival was 83%.
Cc1ccc(Cl)cc1-n1c(CCC(=O)O)ccc1-c1cccs1 gave a survival of 64%.
For Cc1ccc(NC(=O)c2ccc(Cl)cc2Cl)c(C(=O)c2ccccc2)c1, the survival was 1% (active).
With Oc1ccc(Nc2nc(-c3ccc(Cl)cc3)nc3ccccc23)cc1 the survival was 3% (active).
